Experimental data reported in ChEMBL document CHEMBL4513216, “Probing the Open Global Health Chemical Diversity Library for Multistage-Active Starting Points for Next-Generation Antimalarials” (ACS Infect Dis, 2020).
The campaign covered roughly 65,000 compounds. About 2,100 (3.2%) showed an effect of 50% or more. The median lay at about -52%. Only a selection was taken, and strong results are over-represented in it overall.

The molecules below were run on Plasmodium falciparum (assay: Screen against P. falciparum Asexual Blood Stage (ABS), at 5uM). Conditions: tested at 5 uM.
Assay type: functional, Dd2

Structure (SMILES) | INHIBITION [%]
COc1ccc(F)c(CN2CC(=O)N(c3ccccc3C)CC2C)c1 (stereo unspecified) | 9.59
CCO[C@H]1C[C@@H](O)C12CCN(C1Cc3ccccc3C1)CC2 | -26.8
CC(C)(C)c1nc(CNc2ccccc2SCCC(N)=O)cs1 | -98.5
CCC1(CC)C(=O)NC(=O)N/C1=N/c1cccc(OC)c1 | -27.2
CCCOc1ncccc1CNc1nnc(C)c(C)c1C#N | -121
CN1CCCC1CNC(=O)CCCOc1cccc(F)c1 (stereo unspecified) | 35.7
CNS(=O)(=O)CCCN1CCCC1c1noc(C)n1 (stereo unspecified) | -104
COc1ccc(C(O)CN2CC(n3cc(C)cn3)C2)cc1 (stereo unspecified) | 22
c1cncc(COCc2n[nH]c3c2CN(Cc2ccco2)C3)c1 | -89.3
CCc1nccn1-c1cccc(C2CCCN(C3CCCCC3)C2)n1 (stereo unspecified) | 53.2
CN1CCCC1CNC(=O)CCCOCc1ccccc1 (stereo unspecified) | -46.6
O=C(C(CNCc1cccc(O)c1)c1ccccc1)N1CCOCC1 (stereo unspecified) | -52.6
COc1c(CNC2CCc3c(F)cccc32)c(C)nn1C (stereo unspecified) | -21.6
Cc1noc(C)c1CN1Cc2ccnn2CC(C(=O)NCC2CC2)C1 (stereo unspecified) | -30.3
Cc1nonc1CN(C)c1nc(-c2cccnc2)nc2c1CCNC2 | 69.5
Cn1nc(C(=O)NCc2ccc(Cl)cc2)c2c1CCS(=O)(=O)C2 | -79
Cc1ccc(CN(CCCN2CCOCC2)Cc2cnc(C)n2C)o1 | 55.1
Cc1cccc(-c2noc(CN3CCn4c(nnc4C4CC4)C3)n2)c1 | -35.8
CN1CCC(N(C)C[C@H]2CC[C@@H](Cc3cccc(CO)c3)O2)CC1 | -125
c1ccc(COc2cccc(CNC3CCc4ncnn4C3)c2)cc1 (stereo unspecified) | 24.8
COc1ccc(CCC2CCCCN2)cc1OC (stereo unspecified) | -112
COc1ccc2ccccc2c1CNCC1CCS(=O)(=O)C1 (stereo unspecified) | 67.4

Structure (SMILES) | INHIBITION [%]
CN1CCC2(C=C(C(=O)N(C)C)c3ccccc32)CC1 | 61.5
CC(=O)N(Cc1ncc(C(C)C)o1)C1CCN(CCn2cccn2)C1 (stereo unspecified) | -150
COc1ccccc1CCN1CCCC(CN(C)Cc2c[nH]c(C)n2)C1 (stereo unspecified) | 67.4
CC(C)c1ncc2c(n1)CN(c1ncnc3[nH]ccc13)CC2 | 4.74
CCc1nnc2n1CC(CNCC1CCCC1)CC2 (stereo unspecified) | -108
Cn1cnc(S(=O)(=O)NCCCN2CCCC2)c1Cl | -29.7
CCc1[nH]c2c(CNc3cnccn3)cc(F)cc2c1C | -64.1
N#CCCCS(=O)(=O)NC1(c2cccc(Br)c2)CC1 | -148
O=C1CC2(CCCCN2C(=O)c2ccco2)CN1c1cccnc1 (stereo unspecified) | -138
Cc1cnn(CCNCc2csc(-c3ccco3)n2)c1 | 54.9
COc1nn(C)c2c1CCCN(C(=O)c1cccs1)C2 | -22.1
Cc1nc(CN2C[C@@H](NS(=O)(=O)N(C)C)[C@H](C(C)C)C2)cs1 | 19.1
Cc1nn(C)c(N2CCOCC2)c1CNCc1nccs1 | -58.2
CN(C)CC1(O)CCN(C(=O)Cc2ccc3c(c2)CCC3)C1 (stereo unspecified) | -116
CN1[C@H](CN2CCCC2)C[C@@H]2CN(Cc3ccoc3)CC[C@@H]21 | 58.5
CCOC(=O)[C@H]1[C@@H](O)C(=O)N(C)C12CCN(C(=O)CC1CCCC1)CC2 | -1.62
CCC(CNC(=O)c1cncc(Br)c1)N1CCc2ccccc2C1 (stereo unspecified) | 66.9
N#Cc1ccc(F)c(CNC(=O)NC(CO)Cc2ccccc2)c1 (stereo unspecified) | -90.6
Cc1cnn(C2CN(c3ccccc3S(=O)(=O)C(F)(F)F)C2)c1 | -111
Cc1cccc(-n2ncc3c2CCCC3NCC(C)(C)CO)c1C (stereo unspecified) | -58.1
CCn1c(=O)nc(N)c2c(-c3ccc(OC)cc3)csc21 | -67.6
CCc1nc(CCNC(=O)Nc2ccc(C(=O)NC)cc2)cs1 | -114

Structure (SMILES) | INHIBITION [%]
CCS(=O)(=O)CCNC1CCN(c2nc3ccc(Cl)cc3s2)CC1 | -52
CN(Cc1cnc2ccccc2c1)C(=O)C(c1ccccc1F)N(C)C (stereo unspecified) | 64.4
N#Cc1cn(C2CC2)c(=O)n(CC(O)c2ccc(F)cc2)c1=O (stereo unspecified) | 44.7
O=S1(=O)CCC(CNS(=O)(=O)N2CCc3ccccc3C2)C1 (stereo unspecified) | -114
Fc1ccc(Nc2ccc(C3CCN(Cc4ncc[nH]4)CC3)nc2)nc1 | 63.1
CN1CCCC2(CCN(Cc3cncn3C3CCCCC3)C2)C1=O (stereo unspecified) | -28.7
Cc1c(C(=O)NCC(C)C)nnn1-c1cccc2c1CCN(C)C2 | 26.2
Cc1ccccc1N1CC2(CCN(c3nncs3)C2)CC1=O (stereo unspecified) | -152
CC(CN1CCCCCC1)NCc1cc(-c2ccco2)on1 (stereo unspecified) | 18
CCSC1=Nc2c(cnn2-c2ccc(Cl)cc2)C2=NCCCN12 | 67.3
Cc1cc(N2C[C@H](C3CC3)[C@@H](N)C2)nc(N2CCCCC2)n1 | 56.4
c1cnn(CC2CN(Cc3csc(C4CCCCC4)n3)CCO2)c1 (stereo unspecified) | -70
CCC(c1ccc(F)cc1F)N1CCN(CCO)CC1 (stereo unspecified) | 34.1
Fc1ccc(CN2CCC3(CCN(Cc4nccs4)CC3)C2)cc1 | 57.9
COCC(=O)N1CCC2(CCN(Cc3ccccn3)CC2)CC1 | -158
Cc1cc(C(=O)N2CC[C@@]3(O)CCN(S(C)(=O)=O)C[C@H]3C2)c(C)n1C | -156
CC(C)Oc1ccccc1OCCN1C(=O)CCNC1=O | -16.4
CC(=O)N(C)c1nc(CN2CCCCC2Cn2cncn2)cs1 (stereo unspecified) | -125
COCC1COCCC12CCN(S(=O)(=O)c1ccc(C)cc1)CC2 (stereo unspecified) | -71.5
Cn1nc(C2CCCN(Cc3ccccc3)C2)c2nccnc21 (stereo unspecified) | -26.5
CNc1nccnc1C1CN(C(=O)c2c[nH]cn2)CCO1 (stereo unspecified) | -87.7
COCCNc1ncc(-c2cccc(F)c2)c(-c2nccn2C)n1 | -10.2

Structure (SMILES) | INHIBITION [%]
O=C(NCCn1ccnc1)N1CCCC1c1ccncc1 (stereo unspecified) | -10
CC(C)Cn1cc2nc(N3CCC(O)CC3)[nH]cc-2c1=O | -52.3
Cc1cc(F)cc(S(=O)(=O)NCCCN2CCC(O)CC2)c1 | -34.8
CCOc1ccc(Cl)cc1C1CCCCN1 (stereo unspecified) | 68.8
COCc1ccc(C(=O)N2CCC(c3cc4nccnc4[nH]3)CC2)cc1 | -69.8
COc1ccc(CNC2CCN(c3ccccc3)C2)cc1O (stereo unspecified) | 40.9
Clc1ccc(N2CCC(C3CCN(Cc4cccnc4)CC3)C2)nc1 (stereo unspecified) | 12.7
CCOC(=O)Cc1n[nH]c(-c2cncc(Br)c2)n1 | -109
CC(C)CN1CCCC1c1ccc(C(=O)Nc2cn(C)nn2)s1 (stereo unspecified) | 52.9
COCCOCC(=O)N1C[C@@H]2CC[C@H](Oc3ccccc3)[C@@H]2C1 | -114
CN(C)c1nc(N)nc(CN2CCCC2c2ccsc2)n1 (stereo unspecified) | 26.9
Cc1cc(CN2CCC3(CC2)CC(Nc2ncccn2)CO3)nn1C (stereo unspecified) | -8.44
O=C(CCN1CCOCC1)NC1CCCN(CC2CCCCC2)C1 (stereo unspecified) | -80.2
O=C(NCCNC1CCCC1)c1cccs1 | -54.1
CN1CCOC(CNC(=O)C2(c3cccc(C(F)(F)F)c3)CCCC2)C1 (stereo unspecified) | 55.9
NC(=O)c1cn2cc(-c3ccccc3Cl)n(CC3CC3)c(=O)c2n1 | -27.5
Cc1cccc(N2CCOCC3(C2)CN(c2ccoc2)C(=O)CO3)n1 (stereo unspecified) | 66.9
CS(=O)(=O)Nc1ccn(Cc2ccc(Cl)cc2)n1 | -58.2
Cc1n[nH]c(SCCNC2CCN(c3nc4ccccc4s3)CC2)n1 | -196
Cc1cccc(CN(Cc2ccccn2)S(=O)(=O)N(C)C)c1 | -25.3
COc1c(CNC2CCSc3ccc(F)cc32)c(C)nn1C (stereo unspecified) | -115
O=C1OCCN1CC(=O)N1C[C@@H]2CC[C@H]1CN(Cc1cscn1)C2 | -150

Structure (SMILES) | INHIBITION [%]
COCCN1CCN(Cc2c(C)noc2C)Cc2ccc(C)nc21 | -54
NC(=O)CN1CCC(OCc2ccc(Cl)c(Cl)c2)CC1 | 32.6
N#Cc1cccc(NC(=O)C2CCCN2c2nccs2)c1 (stereo unspecified) | 58.1
Cc1nn(C)c(N2CCOCC2)c1CNCc1ccc2c(c1)OCO2 | 64.5
O=C(NC1CCCN(CCCc2ccccc2)C1)C1=CCCCC1 (stereo unspecified) | 2.46
CCOc1ccc(C(=O)Nc2c(C)nc3ccc(Cl)cn3c2=O)cc1 | -87.3
Cc1c(NC(=O)N(C)CCO)cccc1OC1CCCC1 | -65.2
CS(=O)(=O)NCc1cc(=O)n2c(n1)CN(Cc1ccco1)CCC2 | -15.8
O=C(c1ccncc1F)N1Cc2nc(CN3CCCCC3)oc2C1 | -21.6
COc1cccc(CNCCNS(=O)(=O)Cc2ccccc2)c1 | 55.5
COc1ncccc1C(=O)N1CC[C@H]2C[C@H](c3ccncn3)O[C@@H]2C1 | -27.7
CC1(C(=O)N2CCOCC2)CN(C2CCCCC2)CCO1 (stereo unspecified) | -82.9
CN1CCCC(Cc2cncc(C(=O)N3CCOCC3)c2)C1 (stereo unspecified) | -133
C/C=C(\C)CN1C[C@H](NC(=O)CCOC)[C@@H](c2ccc(C)o2)C1 | -33.1
Cc1cccc(CN(Cc2cccnc2)C2CC(C)(C)NC(C)(C)C2)n1 | 42.9
CN(Cc1ccc(-n2cccn2)cc1)c1cc(N)nc(N)n1 | 41.7
Cc1nc(C)n(CC2CCCN2CC(=O)Nc2c(C)n[nH]c2C)n1 (stereo unspecified) | 35
Cc1cc(C(=O)N2CCc3ncnc(-c4cnn(C)c4)c3CC2)c(C)o1 | -23.2
